Laboratory results from PubChem BioAssay AID1159580 (chemical genetic matrix, 2015).
In all, about 5,500 compounds went through this assay and about 2,000 (36%) were called active. About 18% were inconclusive and are not listed. The list shows a part of the results. A number with no mark means an inactive call. Cut-off read from the data, not from the text of the source: active = normalized growth mostly below about 0.91 (no sharp cut-off); inconclusive = no clear call, values can overlap the other calls; inactive = mostly above about 0.92.

Experiment: chemical genetic growth profiling, strain panel (AID 1159580);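 note: tested at 20 µM; growth read once vehicle control cultures reached saturation at 30 °C; 1 = growth at the plate median or of vehicle wells; lower values mean less growth of the strain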
Conditions: S. cerevisiae deletion strains, growth OD

In the case of CNC(=O)[C@H]1O[C@@H](n2cnc3c(N)ncnc32)C(O)[C@H]1O (some centres undefined), the normalized growth (locus YAL013W, strain DEP1, hits give low values) is reported as 0.987, the normalized growth (locus YAL040C, strain CLN3, hits give low values) is reported as 0.989 and the normalized growth (locus YDR363W, strain ESC2, hits give low values) is reported as 1.07. It also gave a normalized growth (locus YER002W, strain NOP16, hits give low values) of 0.973, a normalized growth (locus YGR078C, strain PAC10, hits give low values) of 1 and a normalized growth (locus YMR263W, strain SAP30, hits give low values) of 0.985. It also gave a normalized growth (locus YNL128W, strain TEP1, hits give low values) of 0.983, a normalized growth (locus YNL175C, strain NOP13, hits give low values) of 0.984 and a normalized growth (locus YNL197C, strain WHI3, hits give low values) of 0.997. The normalized growth (locus YNL224C, strain SQS1, hits give low values) was 0.996, the normalized growth (locus YNL322C, strain KRE1, hits give low values) was 1.02 and the normalized growth (locus YOR083W, strain WHI5 (second series), hits give low values) was 1.02. It also gave a normalized growth (locus YPL241C, strain CIN2, hits give low values) of 0.976.

For CSC1=NNC(c2nn(C)cc2Cl)S1 (centres undefined), the normalized growth (locus YAR019C, strain CDC15, hits give low values) was 0.366 (active), the normalized growth (locus YBL105C, strain PKC1, hits give low values) was 0.509 (active) and the normalized growth (locus YBR135W, strain CKS1, hits give low values) was 0.582 (active). The normalized growth (locus YBR136W, strain MEC1, hits give low values) was 0.565 (active), the normalized growth (locus YBR160W, strain CDC28, hits give low values) was 0.644 (active) and the normalized growth (locus YDL017W, strain CDC7, hits give low values) was 0.586 (active). For the same compound, the normalized growth (locus YDL028C, strain MPS1, hits give low values) was 0.551 (active), the normalized growth (locus YDL101C, strain DUN1, hits give low values) was 0.206 (active) and the normalized growth (locus YDL108W, strain KIN28, hits give low values) was 0.653 (active). For the same compound, the normalized growth (locus YDL132W, strain cdc53, hits give low values) was 0.472 (active), the normalized growth (locus YDL214C, strain PRR2, hits give low values) was 0.145 (active) and the normalized growth (locus YDR052C, strain DBF4, hits give low values) was 0.874 (active). The normalized growth (locus YDR054C, strain cdc34, hits give low values) was 0.318 (active), the normalized growth (locus YDR226W, strain ADK1, hits give low values) was 0.511 (active) and the normalized growth (locus YDR477W, strain SNF1, hits give low values) was 0.134 (active). For the same compound, the normalized growth (locus YER123W, strain YCK3, hits give low values) was 0.126 (active), the normalized growth (locus YER133W, strain GLC7, hits give low values) was 0.138 (active) and the normalized growth (locus YFL009W, strain cdc4, hits give low values) was 0.282 (active). For the same compound, the normalized growth (locus YFL029C, strain CAK1, hits give low values) was 0.374 (active), the normalized growth (locus YFR003C, strain YPI1, hits give low values) was 0.594 (active) and the normalized growth (locus YFR019W, strain FAB1, hits give low values) was 0.148 (active). For the same compound, the normalized growth (locus YFR028C, strain CDC14, hits give low values) was 0.444 (active), the normalized growth (locus YGR040W, strain KSS1, hits give low values) was 0.13 (active) and the normalized growth (locus YGR052W, strain FMP48, hits give low values) was 0.131 (active). For the same compound, the normalized growth (locus YGR092W, strain DBF2, hits give low values) was 0.117 (active), the normalized growth (locus YHR030C, strain SLT2, hits give low values) was 0.178 (active) and the normalized growth (locus YHR079C, strain IRE1, hits give low values) was 0.214 (active). The normalized growth (locus YHR082C, strain KSP1, hits give low values) was 0.236 (active), the normalized growth (locus YHR205W, strain SCH9, hits give low values) was 0.0971 (active) and the normalized growth (locus YIL147C, strain SLN1, hits give low values) was 0.502 (active). For the same compound, the normalized growth (locus YJL095W, strain BCK1, hits give low values) was 0.134 (active), the normalized growth (locus YJL128C, strain PBS2, hits give low values) was 0.31 (active) and the normalized growth (locus YJL157C, strain FAR1, hits give low values) was 0.159 (active). The normalized growth (locus YJR016C, strain ILV3, hits give low values) was 0.337 (active), the normalized growth (locus YJR066W, strain TOR1 (second series), hits give low values) was 0.171 (active) and the normalized growth (locus YJR066W, strain TOR1, hits give low values) was 0.17 (active). The normalized growth (locus YKL048C, strain ELM1, hits give low values) was 0.158 (active), the normalized growth (locus YKL067W, strain YNK1, hits give low values) was 0.176 (active) and the normalized growth (locus YKL101W, strain HSL1, hits give low values) was 0.142 (active). The normalized growth (locus YKL193C, strain SDS22, hits give low values) was 0.425 (active), the normalized growth (locus YKL203C, strain TOR2, hits give low values) was 0.136 (active) and the normalized growth (locus YLR113W, strain HOG1, hits give low values) was 0.157 (active). For the same compound, the normalized growth (locus YLR133W, strain CKI1, hits give low values) was 0.137 (active), the normalized growth (locus YLR403W, strain SFP1, hits give low values) was 0.0487 (active) and the normalized growth (locus YML070W, strain DAK1, hits give low values) was 0.147 (active). The normalized growth (locus YMR001C, strain CDC5, hits give low values) was 0.479 (active), the normalized growth (locus YMR205C, strain PFK2 (second series), hits give low values) was 0.143 (active) and the normalized growth (locus YMR277W, strain FCP1, hits give low values) was 0.292 (active). The normalized growth (locus YNL006W, strain LST8, hits give low values) was 0.372 (active), the normalized growth (locus YNL020C, strain ARK1, hits give low values) was 0.126 (active) and the normalized growth (locus YNL161W, strain CBK1, hits give low values) was 0.393 (active). The normalized growth (locus YNL183C, strain NPR1, hits give low values) was 0.112 (active), the normalized growth (locus YNL207W, strain RIO2, hits give low values) was 0.448 (active) and the normalized growth (locus YNL222W, strain SSU72, hits give low values) was 0.455 (active). The normalized growth (locus YNL307C, strain MCK1 (second series), hits give low values) was 0.122 (active), the normalized growth (locus YOL078W, strain AVO1, hits give low values) was 0.415 (active) and the normalized growth (locus YOL136C, strain PFK27, hits give low values) was 0.116 (active). For the same compound, the normalized growth (locus YOR061W, strain CKA2, hits give low values) was 0.118 (active), the normalized growth (locus YOR119C, strain RIO1, hits give low values) was 0.156 (active) and the normalized growth (locus YOR231W, strain MKK1, hits give low values) was 0.222 (active). For the same compound, the normalized growth (locus YOR329C, strain SCD5, hits give low values) was 0.487 (active), the normalized growth (locus YPL031C, strain PHO85, hits give low values) was 0.128 (active) and the normalized growth (locus YPL153C, strain RAD53, hits give low values) was 0.121 (active). For the same compound, the normalized growth (locus YPL204W, strain HRR25, hits give low values) was 0.16 (active), the normalized growth (locus YPL209C, strain IPL1, hits give low values) was 0.595 (active) and the normalized growth (locus YPL256C, strain CLN2, hits give low values) was 0.177 (active). For the same compound, the normalized growth (locus YPR025C, strain CCL1, hits give low values) was 0.511 (active), the normalized growth (locus YPR106W, strain ISR1, hits give low values) was 0.395 (active) and the normalized growth (locus YPR111W, strain DBF20, hits give low values) was 0.525 (active). The normalized growth (strain NNK1, hits give low values) was 0.199 (active) and the normalized growth (strain TSCII, hits give low values) was 0.337 (active).
